Source: PubChem BioAssay (Tox21)
Values joined by “and” are separate entries in the source; they are usually repeats but may differ in a detail not shown here. Equal entries are not always repeated. Records with an inconclusive call do not appear. The source holds several records for some structures; these can differ, active in one and inactive in another. Active and inactive are the calls of the source. Unless noted, the call rests on the fitted dose curve.

Legend:
[1] = qHTS assay to identify small molecule antagonists of the vitamin D receptor (VDR) signaling pathway - cell viability counter screen (AID 743225; active means well fitted curve in the direction sought with a large enough effect in the repeat runs; an effect the other way counts as inactive or inconclusive; further: nearly all actives have a fitted effect of over 50% in size; further: potency means the concentration at half of the fitted maximal effect; on viability change, negative = cytotoxic: on the % scale 0 is the no-effect control and ±100 the full control effect)
In short: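 HEK293T VDR-bla; cpd + 1a,25-(OH)2D3 3 nM final, 16 h 37C/5% CO2; B/G FRET substrate 2 h RT; then CellTiter-Glo 30 min RT, luminescence.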

[2] = qHTS assay to identify small molecule agonists of the NFkB signaling pathway (AID 1159509; active means well fitted curve in the direction sought with a large enough effect in the signal ratio in the repeat runs, not every such curve was filed as active; the % refers to the signal ratio; further: series mostly up to about 61 µM; on the % scale 0 is the no-effect control and ±100 the full control effect)
In short: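 ME-180 NFkB-bla, 2,000 cells/well, overnight plating; cpd pinned in DMSO, 5 h 37 C; B/G FRET substrate 1.5 h RT; ex 405, em 460/530 nm.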

[3] = qHTS assay to identify small molecule agonists of the NFkB signaling pathway - cell viability counter screen (AID 1159515); further: series mostly up to about 61 µM; on the % scale 0 is the no-effect control and ±100 the full control effect; nearly all actives have a fitted effect of over 55% in size
In short: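 Multiplexed viability readout: after the 5 hr compound exposure and 1.5 hr FRET substrate step, CellTiter-Glo reagent went into the same NFkB-bla ME-180 wells; ATP luminescence was measured after 30 min at room temperature.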

[4] = qHTS assay to identify small molecule agonists of the endoplasmic reticulum stress response signaling pathway (AID 1159516; active means well fitted activation curve with a large enough effect in the signal ratio in the repeat runs, not every such curve was filed as active; the % refers to the signal ratio; further: on the % scale 0 is the no-effect control and ±100 the full control effect)
In short: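 Tox21 10K library screened in quantitative HTS format on ESRE-bla HeLa cells, a beta-lactamase reporter under ER stress response element control; 5 hr treatment, FRET read.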

[5] = qHTS assay to identify small molecule agonists of the endoplasmic reticulum stress response signaling pathway - cell viability counter screen (AID 1159517); further: series mostly up to about 61 µM; on the % scale 0 is the no-effect control and ±100 the full control effect; nearly all actives have a fitted effect of over 50% in size
In short: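 CellTiter-Glo was added to wells already read for beta-lactamase FRET, and luminescence was recorded 30 min later. Cells: ESRE-bla HeLa, 1,500 per well, compound exposure 5 hr at 37 C.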

[6] = qHTS assay to identify small molecule antagonists of the retinoid-related orphan receptor gamma (ROR-gamma) signaling pathway - cell viability counter screen (AID 1159520; active means well fitted curve in the direction sought with a large enough effect in the repeat runs; an effect the other way counts as inactive or inconclusive; further: on the % scale 0 is the no-effect control and ±100 the full control effect; nearly all actives have a fitted effect of over 50% in size)
In short: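 Tet-on ROR gamma CHO cells (1,000/well) were plated 4 hr, given compounds in DMSO for 2 hr at 37 C, then induced with 1 uM final doxycycline for 16 hr. Viability was read as ATP by CellTiter-Glo luminescence after 30 min.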

[7] = molecular target: Nuclear receptor ROR-gamma (Homo sapiens) (UniProt P51449); experiment: qHTS assay to identify small molecule antagonists of the retinoid-related orphan receptor gamma (ROR-gamma) signaling pathway (AID 1159521; active means well fitted curve in the direction sought with a large enough effect in the repeat runs; an effect the other way counts as inactive or inconclusive; further: nearly all actives have a fitted effect of over 50% in size; further: potency means the concentration at half of the fitted maximal effect)
In short: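 Cells were plated, rested 4 h at 37 C, exposed to compounds for 2 h, then given 1 uM final doxycycline hyclate to induce RORγ expression. After 16 h, ONE-Glo luminescence from the ROR response element reporter was measured.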

[8] = qHTS assay to identify small molecule agonists of the AP-1 signaling pathway (AID 1159526); further: on the % scale 0 is the no-effect control and ±100 the full control effect
[9] = qHTS assay to identify small molecule agonists of the vitamin D receptor (VDR) signaling pathway - cell viability counter screen (AID 743224; active means well fitted curve in the direction sought with a large enough effect in the repeat runs; an effect the other way counts as inactive or inconclusive; further: nearly all actives have a fitted effect of over 50% in size; further: potency means the concentration at half of the fitted maximal effect)
In short: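 Viability is measured in the same wells as the VDR-bla reporter assay: after 16 h compound treatment and 2 h substrate loading, CellTiter-Glo is added and luminescence read 30 min later.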

[10] = qHTS assay to identify small molecule agonists of the AP-1 signaling pathway - cell viability counter screen (AID 1159525); further: nearly all actives have a fitted effect of over 55% in size; further: potency means the concentration at half of the fitted maximal effect
In short: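 ME-180 AP-1-bla, 2500 cells/well, Opti-MEM + 0.5% dialyzed FBS; overnight 37 °C; cpd 15-pt titration, 5 h 37 °C; CellTiter-Glo 30 min RT; luminescence read; normalised to TOAB and DMSO controls.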

CC(C)CCCC(C)N (configuration not stated)
inactive: Potency [1] | outcome [2] | outcome [3] | outcome [4] | outcome [5] | outcome [6] | Potency [7] | outcome [8]

C1OCOCO1
inactive: Potency [9] | Potency [1] | outcome [2] | outcome [3] | outcome [4] | outcome [5] | outcome [6] | Potency [10] | outcome [8]

Cc1ccc(Cl)cc1Cl
inactive: Potency [9] | Potency [1] | outcome [2] | outcome [3] | outcome [4] | outcome [5] | outcome [6] | Potency [7] | Potency [10] | outcome [8]

c1ccc([C@H]2CN3CCSC3=N2)cc1
inactive: Potency [9] | Potency [1] | outcome [2] | outcome [3] | outcome [4] | outcome [5] | outcome [6] | Potency [7] | outcome [8]

COC(=O)C1=C(C)NC(C)=C(C(=O)OC)C1c1ccccc1[N+](=O)[O-]
39 µM (active) and inactive: Potency [9]
inactive: Potency [1] | outcome [2] | outcome [3] | outcome [4] | outcome [5] | outcome [6] | outcome [8]
49 µM (active) and inactive: Potency [10]

CC(C)(C)NCCNC(C)(C)C
inactive: Potency [9] | Potency [1] | outcome [2] | outcome [3] | outcome [4] | outcome [5] | outcome [6] | Potency [10] | outcome [8]

Cc1cccc(C)c1NC(=O)C(C)N (configuration not stated)
inactive: Potency [9] | Potency [1] | outcome [2] | outcome [3] | outcome [4] | outcome [5] | outcome [6] | Potency [7] | Potency [10] | outcome [8]

CN(C)CCCN1c2ccccc2CCc2ccc(Cl)cc21
inactive: outcome [2] | outcome [3] | outcome [4] | outcome [5] | outcome [6] | Potency [10]
active: Potency [9] 43.6 µM | Potency [1] 38.9 µM | Potency [7] 19.3 µM

CC(C)(C)c1ccc(O)c(O)c1
inactive: outcome [2] | outcome [3] | outcome [4] | outcome [5] | outcome [6] | Potency [10]
active: Potency [9] 25.4 µM | Potency [7] 25.2 µM and 27.3 µM

CC(C)c1cc2c(cc1S(=O)(=O)O)[C@@]1(C)CCC[C@@](C)(C(=O)O)[C@@H]1CC2
inactive: Potency [9] | outcome [2] | outcome [3] | outcome [4] | outcome [5] | outcome [6] | Potency [7] | outcome [8]

CC(=O)N(CC(O)CO)c1c(I)c(C(=O)NCCO)c(I)c(C(=O)NCC(O)CO)c1I (configuration not stated)
inactive: Potency [9] | Potency [1] | outcome [2] | outcome [3] | outcome [4] | outcome [5] | outcome [6] | Potency [7] | outcome [8]

C[C@](N)(Cc1ccc(O)cc1)C(=O)O
inactive: activity change, negative = cytotoxicity [9] -0.278% [at 5.95 µM] | viability change, negative = cytotoxic [1] 4.51% [at 6.95 µM] | activation [2] 0.267% [at 6.95 µM] | activity, negative = cytotoxic [3] 2.4% [at 6.95 µM] | activation [4] 0.0819% [at 6.95 µM] | activity change, negative = cytotoxicity [5] -6.6% [at 6.95 µM] | activity, negative = cytotoxicity [6] 1.71% [at 8.39 µM] | activity change, negative = inhibition [7] 10.5% [at 8.39 µM] | viability change, negative = cytotoxic [10] 6.35% [at 6.97 µM] | activation [8] -6.83% [at 6.97 µM]

CCOC(=O)Nc1ccc(NCc2ccc(F)cc2)nc1N
inactive: Potency [9] | Potency [1] | outcome [2] | outcome [3] | outcome [4] | outcome [5] | outcome [6] | Potency [10] | outcome [8]
